In PubChem BioAssay (EPA / NIEHS):
The source made the active and inactive calls. How the source made its calls: active means hit-call score of the fitted dose curve at least 0.9, where 1 is the maximum; inactive means score below 0.9.

Columns and labels:
[1] = ATG_CRE_CIS: Attagene CIS-FACTORIAL HepG2 Assay for human cAMP Responsive Element (CRE) binding protein 3 (AID 2282926); details: HepG2 CRE cis-reporter, Attagene multiplexed mRNA; actives raise or lower the signal
Method in brief: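 Induced reporter mRNA from a CRE cis element, measured in HepG2 among many multiplexed units at 24 h. Detection used RT-PCR plus capillary electrophoresis of fluorescent fragments; DMSO served as negative control.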

[2] = biological target: CCAAT/enhancer-binding protein beta (Homo sapiens) (UniProt P17676); test: ATG_C_EBP_CIS: Attagene CIS-FACTORIAL HepG2 Assay for human CCAAT/Enhancer Binding Protein (C/EBP) beta (AID 2282927); details: HepG2 Attagene cis-factorial transcription factor reporter; actives raise or lower the signal
Method in brief: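 Chemical-treated HepG2 cells (24 h) bearing cis-regulated reporter constructs were processed for total RNA, then reverse transcription, PCR amplification, fluorescent primer extension and fragment analysis; gain- and loss-of-signal were fitted against DMSO.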

[3] = ATG_DR4_LXR_CIS: Attagene CIS-FACTORIAL HepG2 Assay for human Liver X Receptor (LXR), DR4 submotif (AID 2282929); details: HepG2 Attagene DR4 cis-reporter, mRNA transcription; actives raise or lower the signal
Method in brief: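 HepG2 cells transiently transfected with cis-promoter-driven multiplexed reporter units (DR4 element) were dosed for 24 h. Reporter mRNA was quantified by RT-PCR, fluorescent primer extension, HpaI digestion and capillary electrophoresis; bidirectional fitting versus DMSO baseline.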

[4] = biological target: Aryl hydrocarbon receptor (Homo sapiens) (UniProt P35869); test: ATG_Ahr_CIS: Attagene CIS-FACTORIAL HepG2 Assay for human Aryl Hydrocarbon Receptor (Ahr) (AID 2282930); details: HepG2 AhR cis-factorial reporter transcription; actives raise or lower the signal
Method in brief: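 Following 24 h of chemical dosing, transfected HepG2 liver cells with cis-driven reporter units were lysed for RNA; reporter mRNA was quantified via RT-PCR and capillary electrophoresis, and responses fitted bidirectionally from DMSO.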

[5] = ATG_AP_1_CIS: Attagene CIS-FACTORIAL HepG2 Assay for human Activator Protein 1 (AP-1) (AID 2282931); details: HepG2 Attagene cis-factorial AP-1 reporter mRNA; actives raise or lower the signal
Method in brief: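 HepG2 cells transiently transfected with cis-element-driven multiplex reporter units; 24 h compound exposure. Reporter mRNA quantified by RT-PCR, FAM-labelled fragments resolved by capillary electrophoresis; bidirectional fit versus DMSO baseline.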

[6] = ATG_AP_2_CIS: Attagene CIS-FACTORIAL HepG2 Assay for human Activator Protein 2 (AP-2) (AID 2282932); details: HepG2 AP-2 cis-reporter, Attagene transcription factor profiling; actives raise or lower the signal
Method in brief: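 Assay in transfected HepG2 with promoter-regulated reporters, 24 h incubation after dosing. Signal is reporter mRNA fluorescence (RT-PCR, capillary electrophoresis), analysed for both increases and decreases relative to DMSO controls.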

[7] = ATG_BRE_CIS: Attagene CIS-FACTORIAL HepG2 Assay for human Bone Morphogenetic Protein (BMP) Response Element (BRE) (AID 2282933); details: HepG2 BMP response element reporter, Attagene transcription factor profiling; actives raise or lower the signal
Method in brief: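 HepG2 cells transiently transfected with CIS reporter units (endogenous TF activity, BMP response element), dosed 24 h. Reporter mRNA quantified by RT-PCR, fluorescent labelling and capillary electrophoresis; bidirectional fit vs DMSO baseline.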

[8] = biological target: Retinoic acid receptor alpha (Homo sapiens) (UniProt P10276); test: ATG_DR5_RAR_CIS: Attagene CIS-FACTORIAL HepG2 Assay for human Retinoic Acid Receptor Alpha (RARE), DR5 submotif (AID 2282934); details: HepG2 Attagene cis-factorial RARE DR5 reporter, mRNA; actives raise or lower the signal
Method in brief: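 Transfected HepG2 reporter cells are exposed to chemicals for 24 h. Then RNA is extracted and the DR5 element reporter transcript is measured by RT-PCR and capillary electrophoresis, with bidirectional curve fitting relative to DMSO.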

[9] = biological target: Transcription factor E2F1 (Homo sapiens) (UniProt Q01094); test: ATG_E2F_CIS: Attagene CIS-FACTORIAL HepG2 Assay for human E2F Transcription Factor 1 (AID 2282935); details: HepG2 Attagene cis-reporter, E2F reporter RNA transcripts; actives raise or lower the signal
Method in brief: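 In this cis-factorial format, endogenous factor activity drives transfected reporters in HepG2; transcripts collected at 24 h are quantified by fluorescence after RT-PCR and capillary separation.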

[10] = ATG_E_Box_CIS: Attagene CIS-FACTORIAL HepG2 Assay for human Enhancer Box (E-box) (AID 2282936); details: HepG2 E-box cis-reporter transcription, actives raise or lower the signal
Method in brief: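 Measured 24 h post-dosing in HepG2 cells transfected with multiple cis-regulated reporter units, signal being reporter mRNA induction detected by fluorescent RT-PCR with capillary electrophoresis; gain or loss fitted against DMSO.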

[11] = ATG_M_61_CIS: Attagene CIS-FACTORIAL HepG2 Assay for M61 Transcription Factor (Internal Marker) (AID 2282937); details: HepG2 Attagene CIS-FACTORIAL M61 internal marker reporter; actives raise or lower the signal
Method in brief: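 HepG2 cells transiently transfected with cis-element-driven multiple reporter transcription units, dosed for 24 h. Reporter mRNA measured by RT-PCR, 6-FAM primer-extension labelling, HpaI digestion and capillary electrophoresis; bidirectional fit versus DMSO baseline.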

[12] = ATG_Ets_CIS: Attagene CIS-FACTORIAL HepG2 Assay for human Erythroblast Transformation Specific (ETS) (AID 2282941); details: HepG2 ETS cis-reporter transcription, actives raise or lower the signal
Method in brief: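 Cis-regulated reporter mRNA induction in HepG2 (transient transfection), 24 h exposure, RT-PCR plus capillary electrophoresis detection; DMSO serves as negative control and baseline.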

[13] = biological target: Hepatocyte nuclear factor 3-beta (Homo sapiens) (UniProt Q9Y261); test: ATG_FoxA2_CIS: Attagene CIS-FACTORIAL HepG2 Assay for human Forkhead box A2 (FOXA2) (AID 2282942); details: HepG2 cis-reporter transcription factor activity, 24 h; actives raise or lower the signal
Method in brief: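 HepG2 cells transiently transfected with multiple cis-regulated reporter transcription units, dosed for 24 h. Reporter mRNA measured by RT-PCR, 6-FAM labelling, HpaI digestion and capillary electrophoresis; bidirectional fitting against DMSO baseline.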

[14] = ATG_FoxO_CIS: Attagene CIS-FACTORIAL HepG2 Assay for human Forkhead box O (FoxO) (AID 2282943); details: HepG2 Attagene cis-reporter, FoxO element, mRNA; actives raise or lower the signal
Method in brief: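 24 h chemical exposure, HepG2 with transient cis-MRTU transfection. RNA extraction, oligo(dT) RT, reporter-specific PCR, primer-extension labelling, HpaI digestion, CE fragment analysis; bidirectional fit, DMSO baseline.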

[15] = ATG_GATA_CIS: Attagene CIS-FACTORIAL HepG2 Assay for human GATA Binding Protein (AID 2282944); details: HepG2 GATA cis-element reporter, Attagene multiplex mRNA; actives raise or lower the signal
Method in brief: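 HepG2 cells transiently transfected with multiplexed cis-element reporter units measure endogenous GATA activity; after 24 h compound exposure, reporter mRNA quantified by RT-PCR and capillary electrophoresis. Changes fitted in both directions vs DMSO.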

[16] = ATG_GLI_CIS: Attagene CIS-FACTORIAL HepG2 Assay for human Zinc Finger Protein GLI1 (AID 2282945); details: HepG2, Attagene cis-factorial reporter mRNA, GLI element; actives raise or lower the signal
Method in brief: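 HepG2 cells transiently transfected with cis-promoter multiplexed reporter units report endogenous transcription factor activity. After 24 h chemical exposure, reporter mRNA was quantified by RT-PCR, 6-FAM labelling, HpaI digestion and capillary electrophoresis, with bidirectional fitting against DMSO.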

[17] = ATG_EGR_CIS: Attagene CIS-FACTORIAL HepG2 Assay for human Early Growth Response 1 (EGR1) (AID 2282938); details: HepG2 Attagene CIS-FACTORIAL EGR reporter mRNA; actives raise or lower the signal
Method in brief: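 HepG2 cells transiently transfected with cis-promoter-driven multiplexed reporter transcription units; reporter mRNA measured 24 h after compound dosing by RT-PCR, 6-FAM primer extension, HpaI digestion and capillary electrophoresis. Bidirectional fit versus DMSO baseline.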

[18] = ATG_M_19_CIS: Attagene CIS-FACTORIAL HepG2 Assay for M19 Transcription Factor (Internal Marker) (AID 2282939); details: HepG2 Attagene CIS-FACTORIAL M19 internal marker reporter; actives raise or lower the signal
Method in brief: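 HepG2 cells transiently transfected with cis-regulated multiplexed reporter units, dosed 24 h. Reporter mRNA quantified by RT-PCR and capillary electrophoresis; internal background marker fitted bidirectionally versus DMSO.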

Measured: AC50

Sequence of Transcription factor E2F1 (Homo sapiens) (Q01094 whole entry, looked up): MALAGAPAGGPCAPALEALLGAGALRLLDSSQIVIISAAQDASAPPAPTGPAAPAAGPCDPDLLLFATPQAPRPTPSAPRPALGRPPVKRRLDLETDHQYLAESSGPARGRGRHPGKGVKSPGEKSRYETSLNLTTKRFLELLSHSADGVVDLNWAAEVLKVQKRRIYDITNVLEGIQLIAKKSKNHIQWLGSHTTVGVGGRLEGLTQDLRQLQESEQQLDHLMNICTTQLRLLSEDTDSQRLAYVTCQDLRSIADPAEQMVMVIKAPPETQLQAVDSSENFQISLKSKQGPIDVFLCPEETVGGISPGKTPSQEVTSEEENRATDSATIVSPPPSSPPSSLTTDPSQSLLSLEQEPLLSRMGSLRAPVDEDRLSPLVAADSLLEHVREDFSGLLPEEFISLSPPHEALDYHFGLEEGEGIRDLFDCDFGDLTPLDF
Sequence of Hepatocyte nuclear factor 3-beta (Homo sapiens) (Q9Y261 whole entry, looked up): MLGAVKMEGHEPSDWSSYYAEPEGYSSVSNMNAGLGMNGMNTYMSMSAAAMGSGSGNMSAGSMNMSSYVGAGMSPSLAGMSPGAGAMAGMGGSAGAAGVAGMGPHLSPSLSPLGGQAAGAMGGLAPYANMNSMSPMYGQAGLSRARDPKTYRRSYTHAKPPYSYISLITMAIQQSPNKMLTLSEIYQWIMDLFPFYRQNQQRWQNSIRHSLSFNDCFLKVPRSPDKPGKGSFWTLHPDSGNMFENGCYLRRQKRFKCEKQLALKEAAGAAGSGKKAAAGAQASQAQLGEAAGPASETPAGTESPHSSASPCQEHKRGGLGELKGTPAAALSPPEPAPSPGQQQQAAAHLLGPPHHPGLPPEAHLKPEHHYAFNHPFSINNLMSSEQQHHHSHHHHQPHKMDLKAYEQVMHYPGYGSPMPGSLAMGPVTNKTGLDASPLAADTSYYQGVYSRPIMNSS
Sequence of Retinoic acid receptor alpha (Homo sapiens) (P10276 whole entry, looked up): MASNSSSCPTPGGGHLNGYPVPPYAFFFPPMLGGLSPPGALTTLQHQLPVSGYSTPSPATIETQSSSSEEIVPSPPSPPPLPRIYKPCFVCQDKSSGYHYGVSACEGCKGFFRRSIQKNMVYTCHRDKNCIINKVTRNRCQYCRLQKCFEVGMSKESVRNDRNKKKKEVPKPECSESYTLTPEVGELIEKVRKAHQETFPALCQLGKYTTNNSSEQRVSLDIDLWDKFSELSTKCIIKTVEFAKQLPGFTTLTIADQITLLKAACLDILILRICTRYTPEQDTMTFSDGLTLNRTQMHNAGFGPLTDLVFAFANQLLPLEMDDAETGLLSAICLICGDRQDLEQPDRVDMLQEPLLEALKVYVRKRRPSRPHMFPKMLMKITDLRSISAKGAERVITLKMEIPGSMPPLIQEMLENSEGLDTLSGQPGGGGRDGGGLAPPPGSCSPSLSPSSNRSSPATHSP
Sequence of CCAAT/enhancer-binding protein beta (Homo sapiens) (P17676 whole entry, looked up, the tested form may be a part): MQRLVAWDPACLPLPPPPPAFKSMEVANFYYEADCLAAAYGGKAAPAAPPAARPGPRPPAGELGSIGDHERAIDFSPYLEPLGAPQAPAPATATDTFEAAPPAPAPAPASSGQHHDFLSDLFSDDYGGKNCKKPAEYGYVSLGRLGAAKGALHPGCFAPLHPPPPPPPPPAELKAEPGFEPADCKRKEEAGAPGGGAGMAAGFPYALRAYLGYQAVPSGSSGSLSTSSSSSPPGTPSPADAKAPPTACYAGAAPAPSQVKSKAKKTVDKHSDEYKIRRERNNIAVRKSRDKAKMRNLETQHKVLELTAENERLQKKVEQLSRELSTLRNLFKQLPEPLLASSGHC
Sequence of Aryl hydrocarbon receptor (Homo sapiens) (P35869 whole entry, looked up): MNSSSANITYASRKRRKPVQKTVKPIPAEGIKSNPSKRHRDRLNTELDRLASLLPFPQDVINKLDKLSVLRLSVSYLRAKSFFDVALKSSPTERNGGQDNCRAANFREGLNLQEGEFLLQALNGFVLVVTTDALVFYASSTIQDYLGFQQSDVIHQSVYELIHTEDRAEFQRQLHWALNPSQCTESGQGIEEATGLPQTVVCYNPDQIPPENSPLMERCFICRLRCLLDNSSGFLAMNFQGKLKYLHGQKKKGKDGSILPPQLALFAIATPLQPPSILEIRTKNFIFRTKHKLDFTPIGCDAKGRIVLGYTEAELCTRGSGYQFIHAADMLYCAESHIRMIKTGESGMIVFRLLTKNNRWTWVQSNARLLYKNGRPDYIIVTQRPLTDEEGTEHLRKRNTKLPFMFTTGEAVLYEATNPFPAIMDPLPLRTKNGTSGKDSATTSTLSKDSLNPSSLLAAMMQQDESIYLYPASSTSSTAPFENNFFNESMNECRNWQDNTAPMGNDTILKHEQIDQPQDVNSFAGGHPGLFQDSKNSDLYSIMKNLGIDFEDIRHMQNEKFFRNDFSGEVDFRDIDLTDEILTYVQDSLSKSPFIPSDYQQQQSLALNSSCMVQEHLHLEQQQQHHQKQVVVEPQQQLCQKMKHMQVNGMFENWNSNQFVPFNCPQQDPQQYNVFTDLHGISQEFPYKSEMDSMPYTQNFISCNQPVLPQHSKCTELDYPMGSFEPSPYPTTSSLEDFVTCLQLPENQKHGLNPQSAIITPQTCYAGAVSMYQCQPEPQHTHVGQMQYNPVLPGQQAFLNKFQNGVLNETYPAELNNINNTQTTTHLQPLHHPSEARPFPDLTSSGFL

C=C(C)CNCC
inactive: [1] | [2] | [3] | [4] | [5] | [6] | [7] | [8] | [9] | [10] | [11] | [12] | [13] | [14] | [15] | [16]

COC(C)(C)CCCC(C)CC=O (centres undefined)
inactive: [1] | [2] | [3] | [4] | [5] | [6] | [7] | [8] | [9] | [10] | [11] | [17] | [18] | [12] | [13] | [14] | [15] | [16]

CC(=O)O[C@@H]1C[C@@H]2CC[C@@]1(C)C2(C)C
inactive: [1] | [2] | [4] | [5] | [6] | [7] | [8] | [10] | [11] | [17] | [18] | [12] | [13] | [14] | [15] | [16]

CC1(C)O[C@@H]2C[C@H]3[C@@H]4CCC5=CC(=O)C=C[C@]5(C)[C@@]4(F)[C@@H](O)C[C@]3(C)[C@]2(C(=O)CO)O1
inactive: [1] | [2] | [3] | [5] | [6] | [7] | [8] | [9] | [10] | [11] | [17] | [18] | [12] | [13] | [14] | [15] | [16]
active: [4] 0.082 µM

C1=CC2C3C=CC(C3)C2C1 (centres undefined)
inactive: [1] | [2] | [3] | [5] | [6] | [7] | [8] | [9] | [10] | [11] | [17] | [18] | [12] | [13] | [14] | [15] | [16]
active: [4] 98.5 µM

Cc1cc(=O)oc2cc(N(C)C)ccc12
inactive: [2] | [3] | [4] | [5] | [6] | [7] | [8] | [9] | [10] | [11] | [17] | [18] | [12] | [15] | [16]
active: [1] 54.1 µM

Cc1c(OCC(F)(F)F)ccnc1CS(=O)c1nc2ccccc2[nH]1 (centres undefined)
active: [4] 1.28 µM | [7] 153 µM | [17] 27.8 µM
inactive: [1] | [2] | [5] | [6] | [8] | [9] | [10] | [11] | [18] | [12] | [13] | [14] | [15] | [16]
